Experimental data: PubChem BioAssay AID624288 (National Center for Advancing Translational Sciences (NCATS), 2012)
About 1,400 (0.41%) of roughly 340,000 compounds were called active. A call without a number means that no potency is given here. Not shown: some 4% with an inconclusive outcome. The call rests on the fitted dose curve; cell line not stated here. For the sample, actives were picked, then their nearest neighbours and some compounds at random.
Potency means the concentration at half of the fitted maximal effect.

Experiment: qHTS for Antagonists of gsp, the Etiologic Mutation Responsible for Fibrous Dysplasia/McCune-Albright Syndrome: qHTS; further: nearly all actives have a fitted effect of over 65% in size
Details: gsp-mutant cells, cAMP HTRF, 30 min; series mostly up to 76.9 µM
Method in brief: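 HTRF cAMP measurement after 30 min RT detection following 30 min, 37C compound treatment alongside […] (added as 300 uM solution) in G418-selected cells seeded at 2000/well and grown 16–24 h.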
With `COc1ccc(NC(=O)N2CCCC(c3nc(-c4ccc(F)cc4)no3)C2)cc1` (centres undefined) the Potency was “inactive”. In the case of `O=C(NN=Cc1ccc([N+](=O)[O-])cc1)C1CC1`, the Potency is reported as “inactive”. With `COc1cccc(C(=O)Nc2nnc(S(=O)(=O)N3CCCCC3)s2)c1` the Potency was “inactive”. In the case of `Cc1sc2ncnc(N3CCC(C(=O)Nc4ccc(F)cc4Cl)CC3)c2c1C`, the Potency is reported as 39.8 µM (active). In the case of `COc1ccc(Cn2cc(CN3CCS(=O)(=O)N(Cc4ccc(-c5cccc(Cl)c5)cc4)C(C)C3=O)nn2)cc1` (centres undefined), the Potency is reported as “inactive”. With `CC(C)OCCCNC(=O)c1cc(Sc2ccc(F)cc2)nc2ccccc12` the Potency was “inactive”. In the case of `O=C(Nc1ccccc1)c1ccc2c(c1)OCCCO2`, the Potency is reported as “inactive”. With `COc1cc(/C=N/NC(=O)c2ccc(N3CCCC3=O)cc2)ccc1O` the Potency was “inactive”. For `O=c1[nH]n(-c2ccc([N+](=O)[O-])cc2)c(=O)c2ccccc12`, the Potency was “inactive”. For `COc1ccc(/C=C2/CCCc3ccccc3C2=O)cc1`, the Potency was “inactive”. In the case of `COc1ccccc1CNC(=O)CCn1c(=O)sc2ccccc21`, the Potency is reported as “inactive”. With `COC(C[C@H](O)CC(=O)[C@@H](C)OCc1ccccc1)OC` the Potency was “inactive”. With `CCc1nc(C)cn1S(=O)(=O)c1cc(OC)c(C)cc1C` the Potency was 31.6 µM (active). For `Cc1[nH]n(-c2cccc(Cl)c2)c(=O)c1-c1ccc(Cl)cc1`, the Potency was 28.2 µM (active). For `C=CCCC(=O)N1C[C@H]2CON(C)[C@H]2C[C@H]1c1cccc(Nc2ccccc2)c1`, the Potency was “inactive”. With `O=C(NCc1ccc2c(c1)OCO2)c1cc(F)c(F)cc1Cl` the Potency was “inactive”. With `O=C(OC12CC3CC(CC(C3)C1)C2)c1ccc(NCc2cc(O)ccc2O)cc1` the Potency was “inactive”. For `COc1ccc2oc(N)nc2c1`, the Potency was “inactive”. In the case of `O=C(CSc1nnc(C2CC2)n1Cc1ccccc1)Nc1cccnc1Cl`, the Potency is reported as 7.94 µM (active). For `O=[N+]([O-])c1cc([N+](=O)[O-])c(Oc2cc(F)cc(F)c2F)cc1NN1CCCCC1`, the Potency was 11.2 µM (active). With `c1ccc(CNc2ncnc3[nH]ncc23)cc1` the Potency was “inactive”. In the case of `O=C(CCCN1C(=O)/C(=C/c2cccs2)SC1=S)Nc1ccc(O)cc1`, the Potency is reported as “inactive”. For `O=C1C(Cl)=C(Oc2ccccc2)C(=O)c2ccccc21`, the Potency was 39.8 µM (active). With `CCC(=O)Oc1cccc(C(=O)Nc2ccc(-c3nnc(-c4ccco4)o3)cc2)c1` the Potency was 28.2 µM (active). In the case of `COc1ccc(/C=N/Nc2cc(N3CCOCC3)nc(C)n2)c(OC)c1`, the Potency is reported as 35.5 µM (active). For `Cc1nn(-c2ncccn2)c2c1C(=O)CC(C)(C)C2Br` (centres undefined), the Potency was “inactive”. In the case of `N#CC1(Nc2ccc(-c3ccc(Cl)cc3)cc2)CCCC1`, the Potency is reported as “inactive”. With `O=C(Nc1nnc(S(=O)(=O)N2CCOCC2)s1)c1cccc(Br)c1` the Potency was 44.7 µM (active). With `Cc1ccc(C)c(OCCC(=O)Nc2cccc(S(=O)(=O)N3CCCC3)c2)c1` the Potency was “inactive”. In the case of `Cc1nnc(NC(=O)c2ccc3nccnc3c2)s1`, the Potency is reported as “inactive”. With `COc1cccc(CNS(=O)(=O)c2ccc3c(c2)CC(C)N3C(C)=O)c1` (centres undefined) the Potency was “inactive”. With `CCc1c(Nc2ccccc2Cl)nc(N)[nH]c1=O` the Potency was “inactive”. With `COc1ccc(CCN2CC(C(=O)OCC(=O)NCc3ccccc3Cl)CC2=O)cc1OC` (centres undefined) the Potency was “inactive”. For `COc1ccc(N2CCN(C(=O)CNC(=O)c3ccc(Br)o3)CC2)cc1`, the Potency was “inactive”. In the case of `O=C(Cc1ccc([N+](=O)[O-])cc1)NCCc1ccc2c(c1)OCO2`, the Potency is reported as “inactive”. With `COc1ccc2nc(N3C(=O)C(O)=C(C(=O)c4ccco4)C3c3ccco3)sc2c1` (centres undefined) the Potency was “inactive”. In the case of `COC(=O)CC(CC(=O)OC)n1cccc1`, the Potency is reported as “inactive”. With `Cc1nc(N)nc(Cl)c1CCC1OCCO1` the Potency was “inactive”. In the case of `N#CC1=C(N)Oc2cc(N)ccc2C1c1ccccc1` (centres undefined), the Potency is reported as “inactive”. For `CC(=O)c1c(C)[nH]c(C(=O)COC(=O)c2cccs2)c1C`, the Potency was “inactive”. In the case of `COc1cccc(C=CC(=O)C=CC=Cc2ccccc2)c1`, the Potency is reported as “inactive”. In the case of `CC12CCCCC1=CC(=O)CC2` (centres undefined), the Potency is reported as “inactive”. In the case of `O=C(Cc1ccc(S(=O)(=O)N2CCOCC2)s1)Nc1ccc(Br)c(C(F)(F)F)c1`, the Potency is reported as “inactive”. With `O=C(c1cccnc1)N(Cc1ccccc1)C(=O)c1cccnc1` the Potency was “inactive”. For `Cn1nccc1CNC(=O)c1ccnn1C`, the Potency was “inactive”. In the case of `O=C(O)c1ccc(S(=O)(=O)c2ccccc2)s1`, the Potency is reported as “inactive”. For `NS(=O)(=O)c1cccc(NC(=O)CSc2nc3ccccc3n2-c2ccccc2)c1`, the Potency was 28.2 µM (active). In the case of `Cc1ccc(S(=O)(=O)CC(=O)Nc2nnc(C)s2)cc1`, the Potency is reported as “inactive”. With `COc1ccc(-c2nc(CCNC(=O)c3ccc(Br)o3)cs2)cc1` the Potency was 44.7 µM (active). For `Cc1noc(C)c1NC(=O)Nc1ccc2c(c1)C(=O)N([C@H](C)CO)C[C@H](C)[C@@H](CN(C)S(=O)(=O)c1cn(C)cn1)O2`, the Potency was “inactive”. In the case of `COc1cc(NC(=O)C2=CC(c3ccc(C)cc3)=NS(=O)(=O)N2C)cc(OC)c1OC`, the Potency is reported as “inactive”. With `CC(=O)Oc1ccc(OC(C)=O)c2c1C1C=CC2CC1` the Potency was “inactive”. For `NC(=O)C1(Nc2ccccc2Cl)CCCC1`, the Potency was “inactive”. With `COc1ccc(N=C2C=CC(=O)O2)cc1` the Potency was “inactive”. With `CCOC(=O)C1CCCN(C(=O)CN(c2ccc(OC)cc2)S(=O)(=O)c2c(C)noc2C)C1` (centres undefined) the Potency was “inactive”. For `CC(=O)OCC(COC(C)=O)OC(C)=O`, the Potency was 35.5 µM (active). In the case of `CC(C)(C)S(=O)(=O)N1Cc2cc(CO)cc(CCO)c2[C@H]1CCO`, the Potency is reported as “inactive”. In the case of `N=C1C(c2nc3ccccc3s2)=C(O)CN1NC(=O)c1ccc([N+](=O)[O-])cc1`, the Potency is reported as “inactive”. With `O=C(Nc1cccc(Br)c1)C1CC(=O)N(C2CCCC2)C1` (centres undefined) the Potency was “inactive”. With `O=S(=O)(c1ccc(NC(=S)NN=C(C2CC2)C2CC2)cc1)N1CCOCC1` the Potency was “inactive”. In the case of `CC(=O)OC1CCC2(C)C(=CCC3C4CC(=O)N(O)C(=O)C4(C)CCC32)C1` (centres undefined), the Potency is reported as “inactive”. For `O=C(CN1CCCCCC1)Nc1ccc(Br)cc1[N+](=O)[O-]`, the Potency was “inactive”. In the case of `O=C1[C@@H]2C(c3cccnc3)=NO[C@@H]2C(=O)N1c1ccc(Cl)cc1Cl`, the Potency is reported as 11.2 µM (active). With `Cc1cc(NC(=O)COn2nnc3ccccc32)no1` the Potency was “inactive”.
